# Measurements reported in the supplement of paper PMC11732987, “Enantioselective OTUD7B fragment discovery through chemoproteomics screening and high-throughput optimisation” (Communications Chemistry, 2025).
# Values without a mark were called inactive.
# Key:
# Experiment in all cases: log2 ratio of Biotin-Ahx-Ub-VS probe labelling (fragment/DMSO); higher = less target engagement (more negative = stronger competition), active = hit call of the paper (q ≤ 0.05, log2 ratio ≤ -1)
# Conditions in all cases: compound concentration: 200 uM; treatment time: 3 h
# [1] = target: T1, OTUD6B (UniProt Q8N6M0)
# T1 sequence (whole entry): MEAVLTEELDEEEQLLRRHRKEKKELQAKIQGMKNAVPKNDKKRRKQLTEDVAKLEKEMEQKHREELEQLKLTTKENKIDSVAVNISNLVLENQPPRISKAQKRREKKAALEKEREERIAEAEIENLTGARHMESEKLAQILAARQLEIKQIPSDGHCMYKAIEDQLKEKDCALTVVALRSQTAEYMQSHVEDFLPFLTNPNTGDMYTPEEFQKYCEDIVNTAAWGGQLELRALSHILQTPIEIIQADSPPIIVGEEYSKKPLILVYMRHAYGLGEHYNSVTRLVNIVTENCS
# Outline: (§1)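 HEK293T lysate, 495 µg per sample in Tris/CHAPS/IGEPAL buffer with protease inhibitors, was treated in triplicate with fragment at 200 µM or vehicle for 3 h and then with Biotin-Ahx-Ub-VS at 0.5 µM final for 1 h. Labelled DUBs were NeutrAvidin-enriched, digested with LysC and trypsin, and run by diaPASEF LC-MS/MS. Spectronaut label-free quantities were global-median-normalised, and values are average log2 fragment/vehicle ratios by unpaired t-test on proteins with ≥2 unique peptides.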
# [2] = target: T2, OTUD7B (UniProt Q6GQQ9)
# T2 sequence (whole entry): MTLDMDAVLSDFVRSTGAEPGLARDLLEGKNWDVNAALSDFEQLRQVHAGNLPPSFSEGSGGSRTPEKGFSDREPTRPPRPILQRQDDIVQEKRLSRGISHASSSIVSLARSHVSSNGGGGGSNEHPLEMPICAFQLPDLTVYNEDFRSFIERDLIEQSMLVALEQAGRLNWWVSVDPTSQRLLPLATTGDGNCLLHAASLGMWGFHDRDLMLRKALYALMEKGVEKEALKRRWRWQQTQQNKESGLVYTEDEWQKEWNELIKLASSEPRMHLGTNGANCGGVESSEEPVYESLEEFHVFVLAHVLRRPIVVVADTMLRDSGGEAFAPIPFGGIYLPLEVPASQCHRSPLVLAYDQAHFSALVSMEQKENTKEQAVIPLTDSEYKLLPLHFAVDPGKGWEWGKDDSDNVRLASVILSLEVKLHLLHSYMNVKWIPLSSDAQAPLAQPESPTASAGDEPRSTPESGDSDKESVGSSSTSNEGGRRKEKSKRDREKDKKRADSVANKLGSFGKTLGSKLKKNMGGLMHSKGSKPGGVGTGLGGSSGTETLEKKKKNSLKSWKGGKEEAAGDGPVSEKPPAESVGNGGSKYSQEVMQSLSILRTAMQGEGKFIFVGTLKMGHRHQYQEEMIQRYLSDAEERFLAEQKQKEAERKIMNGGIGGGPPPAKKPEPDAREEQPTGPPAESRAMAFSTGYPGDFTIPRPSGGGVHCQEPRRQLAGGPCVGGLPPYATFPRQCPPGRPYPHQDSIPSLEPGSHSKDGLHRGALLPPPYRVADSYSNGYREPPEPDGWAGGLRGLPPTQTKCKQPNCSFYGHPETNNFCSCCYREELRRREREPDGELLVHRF
# Outline: as §1
# [3] = target: PRPF8 (UniProt Q6P2Q9)
# Outline: as §1
# [4] = target: T3, PSMD7 (UniProt P51665)
# T3 sequence (whole entry): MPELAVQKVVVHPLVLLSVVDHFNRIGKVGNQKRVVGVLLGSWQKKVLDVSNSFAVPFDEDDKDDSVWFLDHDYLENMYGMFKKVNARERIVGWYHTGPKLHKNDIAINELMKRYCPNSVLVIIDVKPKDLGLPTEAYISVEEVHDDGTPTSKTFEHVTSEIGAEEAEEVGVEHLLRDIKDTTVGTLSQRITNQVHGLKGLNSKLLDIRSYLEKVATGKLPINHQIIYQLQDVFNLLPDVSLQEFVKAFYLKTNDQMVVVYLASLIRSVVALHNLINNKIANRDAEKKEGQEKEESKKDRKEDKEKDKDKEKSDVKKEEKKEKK
# Outline: as §1
# [5] = target: UCHL1 (UniProt P09936)
# Outline: as §1
# [6] = target: T4, UCHL3 (UniProt P15374)
# T4 sequence (whole entry): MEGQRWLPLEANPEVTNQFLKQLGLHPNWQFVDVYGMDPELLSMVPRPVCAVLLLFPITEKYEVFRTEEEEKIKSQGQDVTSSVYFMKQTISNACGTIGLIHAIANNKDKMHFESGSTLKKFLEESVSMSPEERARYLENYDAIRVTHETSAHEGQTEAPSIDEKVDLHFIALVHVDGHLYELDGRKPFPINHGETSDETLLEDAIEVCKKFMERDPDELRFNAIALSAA
# Outline: as §1
# [7] = target: T5, UCHL5 (UniProt Q9Y5K5)
# T5 sequence (whole entry): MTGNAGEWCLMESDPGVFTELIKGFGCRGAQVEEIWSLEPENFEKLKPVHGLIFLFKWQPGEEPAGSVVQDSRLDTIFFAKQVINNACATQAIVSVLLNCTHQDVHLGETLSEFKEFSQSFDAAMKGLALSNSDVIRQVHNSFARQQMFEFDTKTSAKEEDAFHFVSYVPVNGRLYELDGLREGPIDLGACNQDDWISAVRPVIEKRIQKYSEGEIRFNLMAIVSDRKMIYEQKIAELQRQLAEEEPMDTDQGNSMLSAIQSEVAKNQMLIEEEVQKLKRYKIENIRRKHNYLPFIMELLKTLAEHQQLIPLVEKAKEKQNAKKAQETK
# Outline: as §1
# [8] = target: USP10 (UniProt Q14694)
# Outline: as §1
# [9] = target: T6, USP15 (UniProt Q9Y4E8)
# T6 sequence (whole entry): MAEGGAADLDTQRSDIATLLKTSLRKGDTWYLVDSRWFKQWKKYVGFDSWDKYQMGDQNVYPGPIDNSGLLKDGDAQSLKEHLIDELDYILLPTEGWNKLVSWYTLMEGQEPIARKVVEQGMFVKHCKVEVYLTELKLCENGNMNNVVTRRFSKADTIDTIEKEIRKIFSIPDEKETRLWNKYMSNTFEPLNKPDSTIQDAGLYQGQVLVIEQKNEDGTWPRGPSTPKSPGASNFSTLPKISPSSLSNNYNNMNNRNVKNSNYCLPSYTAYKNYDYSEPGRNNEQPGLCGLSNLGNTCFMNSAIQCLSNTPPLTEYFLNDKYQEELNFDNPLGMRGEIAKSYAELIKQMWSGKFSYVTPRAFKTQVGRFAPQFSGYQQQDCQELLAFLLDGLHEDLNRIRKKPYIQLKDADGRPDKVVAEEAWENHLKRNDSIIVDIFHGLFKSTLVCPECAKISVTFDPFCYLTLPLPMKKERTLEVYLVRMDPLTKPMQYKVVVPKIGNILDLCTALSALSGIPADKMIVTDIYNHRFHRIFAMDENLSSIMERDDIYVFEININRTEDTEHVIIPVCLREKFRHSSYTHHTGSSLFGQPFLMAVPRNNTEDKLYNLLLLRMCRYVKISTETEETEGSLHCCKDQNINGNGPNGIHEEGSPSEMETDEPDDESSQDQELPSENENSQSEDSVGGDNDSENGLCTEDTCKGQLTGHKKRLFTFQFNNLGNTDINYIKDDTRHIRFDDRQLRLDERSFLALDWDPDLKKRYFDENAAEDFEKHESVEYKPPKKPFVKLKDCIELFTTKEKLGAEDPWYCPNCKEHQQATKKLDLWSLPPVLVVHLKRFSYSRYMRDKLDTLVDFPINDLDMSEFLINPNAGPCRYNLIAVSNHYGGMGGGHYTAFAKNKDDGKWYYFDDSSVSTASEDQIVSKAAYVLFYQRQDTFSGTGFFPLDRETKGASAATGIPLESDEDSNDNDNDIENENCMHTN
# Outline: as §1
# [10] = target: USP16 (UniProt Q9Y5T5)
# Outline: as §1
# UCHL1, sequence (P09936 whole entry, looked up): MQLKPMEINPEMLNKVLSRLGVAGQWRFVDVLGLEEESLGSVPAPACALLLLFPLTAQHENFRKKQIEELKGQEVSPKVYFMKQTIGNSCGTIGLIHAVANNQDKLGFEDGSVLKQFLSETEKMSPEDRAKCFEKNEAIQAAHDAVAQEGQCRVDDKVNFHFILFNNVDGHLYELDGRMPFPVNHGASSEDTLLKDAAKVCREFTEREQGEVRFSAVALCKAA
# USP10, sequence (Q14694 whole entry): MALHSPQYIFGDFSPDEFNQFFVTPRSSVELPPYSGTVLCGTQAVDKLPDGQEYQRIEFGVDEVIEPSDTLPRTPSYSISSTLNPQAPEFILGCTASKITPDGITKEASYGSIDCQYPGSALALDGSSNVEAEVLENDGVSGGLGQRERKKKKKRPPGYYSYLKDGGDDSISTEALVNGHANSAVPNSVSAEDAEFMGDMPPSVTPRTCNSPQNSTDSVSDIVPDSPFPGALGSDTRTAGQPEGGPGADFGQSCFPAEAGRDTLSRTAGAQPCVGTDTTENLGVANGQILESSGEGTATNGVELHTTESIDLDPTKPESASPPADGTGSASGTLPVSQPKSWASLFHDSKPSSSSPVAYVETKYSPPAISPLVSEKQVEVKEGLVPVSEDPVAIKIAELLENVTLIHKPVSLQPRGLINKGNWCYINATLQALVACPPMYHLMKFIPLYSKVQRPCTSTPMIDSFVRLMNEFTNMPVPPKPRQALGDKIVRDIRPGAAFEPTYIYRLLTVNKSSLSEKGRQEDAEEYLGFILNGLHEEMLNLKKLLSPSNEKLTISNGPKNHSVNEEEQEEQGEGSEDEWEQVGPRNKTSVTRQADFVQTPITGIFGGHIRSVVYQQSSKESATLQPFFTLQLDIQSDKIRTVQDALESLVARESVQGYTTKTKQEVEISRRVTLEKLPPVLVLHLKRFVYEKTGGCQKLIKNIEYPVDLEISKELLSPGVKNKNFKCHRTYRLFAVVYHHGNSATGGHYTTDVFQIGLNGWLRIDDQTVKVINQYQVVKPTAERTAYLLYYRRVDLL
# USP16, sequence (Q9Y5T5 whole entry, looked up): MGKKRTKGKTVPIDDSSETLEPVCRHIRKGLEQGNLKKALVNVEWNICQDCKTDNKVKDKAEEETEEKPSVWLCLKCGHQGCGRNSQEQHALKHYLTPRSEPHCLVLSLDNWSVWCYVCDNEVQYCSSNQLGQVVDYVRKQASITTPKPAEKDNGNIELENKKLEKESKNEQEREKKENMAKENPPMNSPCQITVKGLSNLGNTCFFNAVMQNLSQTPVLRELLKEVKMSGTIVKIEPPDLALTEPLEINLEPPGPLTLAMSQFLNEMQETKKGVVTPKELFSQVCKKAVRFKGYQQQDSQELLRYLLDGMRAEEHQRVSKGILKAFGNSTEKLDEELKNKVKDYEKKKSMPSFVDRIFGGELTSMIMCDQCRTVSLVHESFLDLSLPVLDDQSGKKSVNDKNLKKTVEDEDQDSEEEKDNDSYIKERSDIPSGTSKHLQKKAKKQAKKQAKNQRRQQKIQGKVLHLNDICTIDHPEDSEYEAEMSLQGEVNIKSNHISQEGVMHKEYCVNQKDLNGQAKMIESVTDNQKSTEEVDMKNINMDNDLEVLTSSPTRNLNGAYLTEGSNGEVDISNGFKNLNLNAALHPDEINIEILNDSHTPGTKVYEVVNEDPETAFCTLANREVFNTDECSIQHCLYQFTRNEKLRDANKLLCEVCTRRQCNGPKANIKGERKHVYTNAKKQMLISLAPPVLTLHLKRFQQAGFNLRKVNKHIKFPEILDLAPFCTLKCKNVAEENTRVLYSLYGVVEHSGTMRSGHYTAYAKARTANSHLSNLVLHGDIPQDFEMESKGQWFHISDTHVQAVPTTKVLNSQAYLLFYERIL
structure (smiles),measurement,setting,value
O=C(CCl)N1CCN2C(=O)CCC2C1 (stereo not given),log2 ratio of Biotin-Ahx-Ub-VS probe labelling,[1],-0.158
same,log2 ratio of Biotin-Ahx-Ub-VS probe labelling,[2],-0.49
same,log2 ratio of Biotin-Ahx-Ub-VS probe labelling,[3],-0.164
same,log2 ratio of Biotin-Ahx-Ub-VS probe labelling,[4],-0.288
same,log2 ratio of Biotin-Ahx-Ub-VS probe labelling,[5],-1.64 (active)
same,log2 ratio of Biotin-Ahx-Ub-VS probe labelling,[6],0.118
same,log2 ratio of Biotin-Ahx-Ub-VS probe labelling,[7],-0.0709
same,log2 ratio of Biotin-Ahx-Ub-VS probe labelling,[8],-0.195
same,log2 ratio of Biotin-Ahx-Ub-VS probe labelling,[9],-0.15
same,log2 ratio of Biotin-Ahx-Ub-VS probe labelling,[10],0.00152
